Compound activity deposited in PubChem BioAssay by University of Kansas High Throughput Screening Laboratory.
Pf apPOL block: Pf-apPOL DNA polymerase inhibition; Recombinant Pf-apPOL, molecular beacon fluorescence, 1.5 h; inhibition, % at 10 µM; 0.25% of 210,000 active; AID 1794808
mHTT-CaM PPI inh: inhibitors of human mutant huntingtin-calmodulin interaction; AlphaScreen His-mHTT/GST-CaM binding, luminescence; inhibition, % at 15 µM; 3.6% of 190,000 active; AID 1671202;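 further: 0% = both proteins with DMSO and 100% = one protein alone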
Starred values were filed as active, the others as inactive. The full list was thinned out, with hits kept by preference. No stated cut-off is given here; in the data, active means inhibition above about 50%; inactive means the rest.

Results for Cc1cccc(C2=NN(C(=O)CN3CCOCC3)C(c3ccc(Cl)cc3)C2)c1 (centres undefined) ?
Pf apPOL block: -2.3; mHTT-CaM PPI inh: 79.2*

Results for O=C(Nc1nnc2ccccn12)c1ccccc1C(F)(F)F ?
Pf apPOL block: -7.9; mHTT-CaM PPI inh: 9.5

Results for COc1ccc(Cl)cc1NC(=O)c1c(NCc2cccs2)sc2c1CCC2 ?
Pf apPOL block: -15.1; mHTT-CaM PPI inh: 26.0

What do the screens show for `COc1c(C(=O)N2CCCC2)sc2ccc(F)cc12`?
Pf apPOL block: -2.8; mHTT-CaM PPI inh: 1.9

What do the screens show for `O=C(c1cccc(F)c1)N1CCCC2(C1)Nc1ccccc1NC2=NC1CCCC1` (centres undefined)?
Pf apPOL block: -4.5; mHTT-CaM PPI inh: 18.4

Results for COc1nc(N)c(C#N)c(-c2ccc3c(c2)OCO3)c1C#N ?
Pf apPOL block: -19.0; mHTT-CaM PPI inh: 40.0

How did CCOC(=O)C1=C(N)Oc2c(oc(CO)cc2=O)C1c1ccc(OC)c(OC)c1 (centres undefined) do in these assays?
Pf apPOL block: -1.6; mHTT-CaM PPI inh: 2.8

How did O=C(CSc1n[nH]c(-c2ccccc2)n1)c1ccc(O)cc1O do in these assays?
Pf apPOL block: -0.2; mHTT-CaM PPI inh: 1.3

How did O=C(CSc1cn(Cc2ccc(F)cc2)c2ccccc12)N1CCCC1 do in these assays?
Pf apPOL block: -1.8; mHTT-CaM PPI inh: 21.0

How did Cc1ccc(N2C(=O)NC(=O)/C(=C\c3cn(CC#N)c4ccccc34)C2=O)cc1 do in these assays?
Pf apPOL block: -7.2; mHTT-CaM PPI inh: 19.0

How did OC(COCC12CC3CC(CC(C3)C1)C2)CN1CCN(c2ccccc2)CC1 (centres undefined) do in these assays?
Pf apPOL block: 0.8; mHTT-CaM PPI inh: 57.2*

What do the screens show for `CS(=O)(=O)N(Cc1ccc(C(=O)Nc2ccc(F)cc2)cc1)c1ccccc1`?
Pf apPOL block: 50.1*; mHTT-CaM PPI inh: -5.3

How did O=[N+]([O-])c1ccc(C2Nc3ccc(Cl)cc3C(c3ccccc3)O2)cc1 (centres undefined) do in these assays?
Pf apPOL block: -5.0; mHTT-CaM PPI inh: 82.0*

How did CC1NC2(C(=O)N(C/C=C/c3ccccc3)c3ccccc32)C2C(=O)N(c3ccccc3)C(=O)C12 (centres undefined) do in these assays?
Pf apPOL block: 3.4; mHTT-CaM PPI inh: 47.0

Results for CCOc1ccccc1CN1CCc2nc(Nc3ccc4c(c3)OCCO4)ncc2C1 ?
Pf apPOL block: -2.8; mHTT-CaM PPI inh: 83.3*

What do the screens show for `Cc1cc2c(cc1C)N[C@]1(C[C@H]3CCCC(=O)N4CC[C@@H](C1)[C@@H]34)C(=NC(C)(C)CC(C)(C)C)N2`?
Pf apPOL block: -4.3; mHTT-CaM PPI inh: 99.6*

What do the screens show for `Cc1cc(=O)[nH]c(-c2cnccn2)n1`?
Pf apPOL block: -16.9; mHTT-CaM PPI inh: 94.3*

How did COc1ccc(C(NC(C)=O)c2cc(Cl)c3cccnc3c2O)cc1 (centres undefined) do in these assays?
Pf apPOL block: 6.8; mHTT-CaM PPI inh: 100.0*

What do the screens show for `CC(C)(C#Cc1cc(C(F)(F)F)cc(C(F)(F)F)c1)N=Cc1cc(Cl)cc(Cl)c1O`?
Pf apPOL block: -4.6

What do the screens show for `Cc1cc(Cl)ccc1NC(=O)CN1CCN(Cc2ccc3c(c2)OCO3)CC1`?
Pf apPOL block: -7.1; mHTT-CaM PPI inh: 54.0*

Results for O=C1C(=Cc2ccco2)Oc2c1ccc(O)c2CN1CCCCCC1 ?
Pf apPOL block: 6.9; mHTT-CaM PPI inh: 7.4

Results for O=C(NCc1ccco1)N1CCc2nc3cc(-c4ccccc4Cl)[nH]n3c(=O)c2C1 ?
Pf apPOL block: 27.2; mHTT-CaM PPI inh: 68.3*

What do the screens show for `O=C1c2cccnc2C(=O)N1c1ccc(Sc2ccc([N+](=O)[O-])cc2)cc1`?
Pf apPOL block: 0.1; mHTT-CaM PPI inh: 2.0

Results for CC(=O)Nc1nonc1-c1nc2ccccc2n1Cc1ccccc1F ?
Pf apPOL block: -5.6; mHTT-CaM PPI inh: 0.0

How did CCn1cnc2ccc(-c3noc(COc4ccccc4C)n3)cc21 do in these assays?
Pf apPOL block: -5.0; mHTT-CaM PPI inh: 6.4

How did COc1ccc(-n2c(SCC(=O)c3ccc(Cl)cc3)nc3[nH]ncc3c2=O)cc1 do in these assays?
Pf apPOL block: -1.2; mHTT-CaM PPI inh: 21.0

Results for Cc1cccc(NC(=O)C2(N3CCC3=O)CCCCC2)c1 ?
Pf apPOL block: -3.4; mHTT-CaM PPI inh: -5.0

Results for CCc1c(C)c(C#N)c2nc3ccccc3n2c1NCCCN(C)C ?
Pf apPOL block: 60.0*; mHTT-CaM PPI inh: -4.0

How did Cc1ccc(NC(=O)c2ccc([N+](=O)[O-])c(C)c2)cc1Cl do in these assays?
Pf apPOL block: -5.7; mHTT-CaM PPI inh: -1.5

What do the screens show for `CCn1c(=O)c2c(ncn2Cc2ccc(F)cc2F)n(-c2cccc(F)c2)c1=O`?
Pf apPOL block: -2.3; mHTT-CaM PPI inh: -4.4

How did CC1(C)CC(=O)C2=C(C1)NC1=C(C(=O)c3ccccc31)C2c1cccs1 (centres undefined) do in these assays?
Pf apPOL block: 0.5; mHTT-CaM PPI inh: 47.0

Results for CC(C)Oc1cccc(C(=O)Nc2ccc(N3CCCC3)cc2)c1 ?
Pf apPOL block: -7.1; mHTT-CaM PPI inh: 99.4*

What do the screens show for `CCN1C(=O)/C(=c2/sc3nc4ccccc4n3c2=O)c2ccccc21`?
Pf apPOL block: 5.5; mHTT-CaM PPI inh: -3.0

How did CC(C)C[C@@H](CSc1ccccc1)N1CCN(CCc2ccccc2)CCC1=O do in these assays?
Pf apPOL block: -5.0; mHTT-CaM PPI inh: 88.4*

What do the screens show for `COc1cc(C2C(C#N)=C(N)N(c3cccc(C)c3)C3=C2C(=O)CCC3)cc(OC)c1OC` (centres undefined)?
Pf apPOL block: 4.0; mHTT-CaM PPI inh: 29.0

How did O=C(Cc1ccccc1)N1CCc2c(nc3cc(-c4ccccc4Cl)[nH]n3c2=O)C1 do in these assays?
Pf apPOL block: 18.0; mHTT-CaM PPI inh: 26.8

How did CN1C(=O)C(=O)C(=C(O)c2ccccc2)C1c1ccccc1 (centres undefined) do in these assays?
Pf apPOL block: -8.2; mHTT-CaM PPI inh: -3.2

What do the screens show for `CCCc1[nH]n(-c2ccc(F)cc2)c(=O)c1C=NC1CC1`?
Pf apPOL block: -2.5; mHTT-CaM PPI inh: 3.0

What do the screens show for `CC(=O)Nc1ccc2c(c1)ncn2-c1ccccc1`?
Pf apPOL block: 0.4; mHTT-CaM PPI inh: 2.7

What do the screens show for `CCC1(C)CC(CCNCc2ccc(OC)c(OC)c2)(c2ccccc2OC)CCO1` (centres undefined)?
Pf apPOL block: -11.2; mHTT-CaM PPI inh: 12.0

Results for COc1cccc(NC(=O)c2oc3ccc(S(=O)(=O)N4CCCC4)cc3c2C)c1 ?
Pf apPOL block: -6.2; mHTT-CaM PPI inh: -5.0

What do the screens show for `CC(C)NC(=O)c1ccccc1OCC1CCN(C(=O)Cc2ccc(Cl)cc2)CC1`?
Pf apPOL block: -1.2; mHTT-CaM PPI inh: -4.1

What do the screens show for `c1ccc(C2Nc3ccccc3C3OCCC23)cc1` (centres undefined)?
Pf apPOL block: -0.4; mHTT-CaM PPI inh: -1.0

How did c1ccc(NC(c2ccccc2)c2ccncc2)cc1 (centres undefined) do in these assays?
Pf apPOL block: -2.3; mHTT-CaM PPI inh: 4.7

How did C=CCc1ccccc1OCC(O)CN1CCN(c2ccccc2)CC1 (centres undefined) do in these assays?
Pf apPOL block: -1.3; mHTT-CaM PPI inh: 74.4*

How did CC(C)CC(=O)N1CCc2c(c(COCc3ccc(Cl)cc3)nn2C)C1 do in these assays?
Pf apPOL block: -6.1; mHTT-CaM PPI inh: 62.6*

What do the screens show for `O=C1S/C(=C\c2ccc(F)cc2)C(=O)N1CNc1ccc(Br)cc1`?
Pf apPOL block: -3.6; mHTT-CaM PPI inh: 24.0

How did Cc1ccc(C(=O)Nc2ccc(-c3nc4cc(Cl)ccc4o3)c(O)c2)cc1[N+](=O)[O-] do in these assays?
Pf apPOL block: -1.1; mHTT-CaM PPI inh: -2.9
